# Screening data (PubChem BioAssay)
# In the library only some 0.92% were active in any assay of this set; here they are far more common.
# FEN1 inhibitor – inhibitors of human flap endonuclease 1. actives 0.35% (n = 390,000). Potency, µM (titrated, usually from 114 µM), for the others: at the top dose activity change, negative = inhibition, most hits filed as inhibitors. Recombinant FEN1 flap cleavage, fluorescence, 15 min. AID 588795; further: nearly all actives have a fitted effect of over 65% in size
#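 Quantitative HTS format: each compound was titrated, incubated with 10 nM nuclease for 15 min at room temperature, then challenged with flap substrate at 50 nM final. Signal change over 15 min gave concentration–effect curves.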
# BLM inh – inhibitors of human Bloom syndrome helicase BLM | recombinant BLM DNA unwinding, fluorescence dequenching | actives 0.2% (n = 350,000) | Potency, µM (highest dose often 56.1 µM), for the others: at the top dose activity change, negative = inhibition, most hits filed as inhibitors | AID 2528;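 further: plate controls were vehicle for no effect and no enzyme for full effect; nearly all actives have a fitted effect of over 35% in size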
# RECQ1 inh – RECQ1 (human) helicase inhibition | P46063 | RECQ1 DNA unwinding, red fluorescence kinetic read | actives 0.54% (n = 240,000) | Potency, µM (series often up to 57.3 µM), inactives show top-dose activity, negative = inhibition, actives largely listed as inhibitors;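 further: plate controls were vehicle for no effect and no enzyme for full effect; nearly all actives have a fitted effect of over 30% in size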
#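 50 nM RECQ1T1 preincubated 15 min with compound in Tris pH 8.0 buffer with MgCl2, DTT, Tween-20 and 2.5 ug/ml poly(dI-dC); started with 200 nM TAMRA/BHQ-2 forked duplex and 2 mM ATP. Unwinding read as fluorescence (525/598 nm), two reads 2 h apart.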
# TDP1 inh – inhibitors of human tyrosyl-DNA phosphodiesterase TDP1 | Q9NUW8 | recombinant TDP1, AlphaScreen DNA substrate cleavage | Potency, µM (titrated, usually from 130 µM), inactives show top-dose activity change, negative = inhibition, most hits filed as inhibitors | actives 0.28% (n = 350,000) | AID 485290; further: nearly all actives have a fitted effect of over 40% in size
#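 Here, a 5' biotin and 3' phosphotyrosine-FITC DNA oligonucleotide reports Tdp1 activity: intact substrate bridges AlphaScreen beads, while cleavage leaves a 3' phosphate and drops signal. All incubations at room temperature.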
# APE1 inh-1 – blocks human APE1 abasic DNA cleavage; P27695; recombinant APE1, TAMRA/BHQ-2 abasic DNA cleavage fluorescence; Potency, µM (titrated, usually from 65.8 µM), for inactives: at the highest dose activity change, negative = inhibition, hits mostly inhibitors; actives 0.35% (n = 350,000); AID 2517;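 further: plate controls were vehicle for no effect and reference inhibitor for full effect; nearly all actives have a fitted effect of over 55% in size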
#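 Activity was derived from the fluorescence gain between first and third kinetic reads (60 s intervals, ex 525/em 598 nm) after 50 nM THF-abasic TAMRA/BHQ-2 duplex was added to 0.75 nM APE1 preincubated 15 min with compound.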
# APE1 dye cs – counter-screen for APE1 inhibitors: DNA dye displacement; DNA fluorescent dye displacement counterscreen, fluorescence; actives 7% (n = 480); shares compounds with APE1 inh-1; Potency, µM (highest dose often 28.5 µM), for the others: at the top dose activity change, negative = inhibition, most hits filed as inhibitors;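 further: loss of thiazole orange fluorescence as the dye is displaced from duplex DNA; 0% = ThO with dsDNA and no compound and -100% = ThO without dsDNA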
# Endo IV inh – Endo IV (E. coli) inhibition counter-screen; shares compounds with APE1 inh-1; E. coli Endo IV, fluorogenic AP-site DNA cleavage; Potency, µM (doses to about 27.1 µM), for inactives: at the top dose activity change, negative = inhibition, usual class: inhibitors; actives 4% (n = 560);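 further: plate controls were uninhibited enzyme wells for no effect and no enzyme buffer wells for full effect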
# APE1 inh-2 – APE1 (human) endonuclease inhibition, confirmation; shares compounds with APE1 inh-1; purified APE1, fluorogenic abasic-site DNA cleavage; Potency, µM (titrated, usually from 57.1 µM), inactives show top-dose activity change, negative = inhibition, usual class: inhibitors; actives 44% (n = 750); AID 2572; further: nearly all actives have a fitted effect of over 30% in size
# APE1 FP – APE1 (human) DNA binding inhibition, fluorescence polarization; actives 7% (n = 480); Potency, µM (highest dose often 28.5 µM), without a hit: at the highest dose activity, negative = inhibition, most hits filed as inhibitors; AID 2573; APE1 binding to TAMRA-labelled double-stranded DNA, fluorescence polarization displacement; shares compounds with APE1 inh-1
# Starred values were filed as active, the others as inactive; i = inactive; ? = inconclusive; . = no result given; [ ] = another dose, or the depositor's remark. The call rests on the fitted dose curve; in most records, active means well fitted curve in the direction sought with a large enough effect; inconclusive means small, poorly fitted or top-dose-only effect, or another doubt; inactive means no such curve, though single readings can be large; an effect the other way counts as inactive or inconclusive. Unless noted, on the % scale 0 is the no-effect control and ±100 the full control effect; potency means the concentration at half of the fitted maximal effect.
SMILES,FEN1 inhibitor,BLM inh,RECQ1 inh,TDP1 inh,APE1 inh-1,Endo IV inh,APE1 inh-2,others
C=C(Cl)COc1ccc2c(CCC)cc(=O)oc2c1,0%,-6%,-3%,89µM*,15%,.,-27%,
O=C(O)c1ccccc1-n1cccc1C(=O)O,3%,-5%,-9%,?,?,0%,13µM*,APE1 dye cs=-5%;APE1 FP=?
Cc1cccc(N2NC(=O)/C(=C/c3ccc(-c4ccc(Cl)c(C(=O)O)c4)o3)C2=O)c1,?,-12%,?,11µM*,18µM*,2%,?,APE1 dye cs=-14%;APE1 FP=1%
NC(=O)c1cc[n+](CC2=C(C(=O)O)N3C(=O)[C@@H](NC(=O)[C@@H](c4ccccc4)S(=O)(=O)[O-])[C@H]3SC2)cc1,40µM*,.,-4%,11µM*,?,3%[57.1 µM],-76%,
N#Cc1cccc(-c2noc(-c3ccccc3F)n2)c1,.,.,.,.,3%,.,.,
CC(=O)NC(=S)Nc1ccc(-c2nc3ccc(C)cc3s2)cc1,3%,0%,i,4%,-3%,.,.,
COc1ccc(C2c3c(ncn(Cc4ccccc4)c3=N)Oc3ccc4ccccc4c32)cc1OC (configuration not stated),.,.,.,10%,.,.,.,
CC(=O)c1ccc(N2CCN(C(=O)C3CCN(S(=O)(=O)c4ccc(Br)s4)CC3)CC2)cc1,5%,-2%,.,2%,.,.,.,
O=C(C1CCC1)N1CCCc2cc(S(=O)(=O)Nc3ccc(F)cc3)ccc21,-20%,-9%,.,1%,.,.,.,
Cc1c(-c2ccc(Cl)cc2)oc(=O)c2c(N)n(-c3ccccc3)nc12,-9%,?,-10%,50µM*,-7%,.,?,
N#C/C(=C\c1ccc(O)c(O)c1)C(=O)c1ccc(O)c(O)c1,1.4µM*,.,1.6µM*,.,0.095µM*,?,0.2µM*,
O=C(COC(=O)c1ccc(Br)o1)Nc1ncc(Cl)cc1Cl,-8%,-16%,-2%,-2%,-10%,.,.,
COc1ccc(-n2nc(C(=O)NCC(=O)NCC3CCCO3)c3ccccc3c2=O)c(OC)c1 (configuration not stated),4%,-6%,-3%,3%,-1%,.,.,
O=S(c1cc(Cl)cc(Cl)c1O)c1cc(Cl)cc(Cl)c1O,.,-2%,.,3%,.,.,.,
Fc1ccc(NC(=S)Nc2ccc3nccnc3c2)cc1,?,-13%,i,7%,-4%,.,.,
Cc1ccc([N+](=O)[O-])cc1-c1ccc(/C=C(\C#N)c2[nH]nc(N)c2C#N)o1,?,?,32µM*,-8%,?,-3%,7.1µM*,APE1 dye cs=7.1µM*;APE1 FP=16%
COc1ccc(-c2cc(C(F)(F)F)c3c(n2)sc2c(O)cc(=O)[nH]c23)c(OC)c1,?,-23%,9%,0%,0%,.,.,
CC(=O)Oc1ccc2c(=O)c(/C=N/c3cc(=O)[nH]c(=S)[nH]3)coc2c1,-16%,0%,0%,79µM*,6%,.,-39%,
O=C(O)C1CC=CCC1C(=O)Nc1ccccc1 (configuration not stated),-3%,-1%,-5%,22µM*,-17%,.,-23%,
CN(C)CCCCCCNc1cc(N2CCN(C)CC2)ncn1,-3%,.,.,.,.,.,.,
COc1cccc(C2c3c(ncn(-c4ccccn4)c3=N)Oc3ccc4ccccc4c32)c1 (configuration not stated),.,.,.,0%,.,.,.,
CCCCc1ccc(NC(=O)Cn2cnc3c2c(=O)n(C)c(=O)n3C)cc1,1%,-4%,.,0%[12.3 µM],.,.,.,
CCOc1ccc(NC(=O)CSc2nc(=O)[nH]c3c2CCC3)cc1,-8%,-3%,.,-3%,.,.,.,
O=C(Nc1ccc([N+](=O)[O-])cc1)Nc1ccc2[nH]c(=O)[nH]c2c1,-17%,-24%,-27%,-2%,?,-3%,?,APE1 dye cs=-18%;APE1 FP=11%
CC(=O)NNC(=O)N1Cc2ccccc2Oc2ccc(Cl)cc21,-21%,-1%,-7%,0%,2%,-9%[57.1 µM],-38%,
SMILES,FEN1 inhibitor,BLM inh,RECQ1 inh,TDP1 inh,APE1 inh-1,Endo IV inh,APE1 inh-2,others
O=C1/C(=C\c2ccco2)NC(=S)N1c1ccccc1,-12%,-4%,i,0%,2%,.,.,
O=c1c(-c2cc(O)c(O)c(O)c2)coc2cc(O)c(O)c(O)c12,.,11µM*,1.3µM*,0.28µM*,0.32µM*,7%[57.1 µM],0.4µM*,
Cc1ccc(C(=O)O)cc1-c1ccc(C=C2C(=O)c3ccccc3C2=O)o1,?,4%,-10%,-2%,-7%,.,.,
CCC(Sc1nnc(-c2ccc(OC)c(OC)c2)c(-c2ccc(OC)c(OC)c2)n1)C(=O)NC1CCCC1 (configuration not stated),10%,-6%,.,5%,.,.,.,
N[C@H](C(=O)O)[C@H]1C[C@@H]1C(=O)O,.,.,-3%,5%[56.1 µM],-6%,-25%[57.1 µM],2.5µM*,
COCCn1c(C)cc(C(=O)COC(=O)c2ccc(S(=O)(=O)N(C)C)cc2)c1C,-10%,.,.,0%,46%,.,.,
CCN(c1ccccc1)S(=O)(=O)c1cc(C(=O)OC(C)C(=O)Nc2ccc3c(c2)OCCO3)ccc1C (configuration not stated),1%,-14%,-12%,.,11µM*,-7%,14µM*,APE1 dye cs=18%;APE1 FP=?
O=C1c2cccc3c([N+](=O)[O-])ccc(c23)C(=O)N1c1ccccn1,-12%,-1%,-1%,-8%,-8%,.,.,
O=C(O)c1ccccc1-c1ccc(/C=c2\sc3nc4cc(Br)cnc4n3c2=O)o1,10µM*,-9%,14µM*,7.9µM*,22µM*,17%,8.9µM*,APE1 dye cs=20%;APE1 FP=?
Cc1nc2ccc(NC(=S)N3CCOCC3)cc2nc1C,3%,-10%,18%,3%,?,3%,-5%[24.4 µM],APE1 dye cs=0%;APE1 FP=6%
COc1ccc(-c2cnnc(N/N=C/c3ccc(O)c(O)c3)n2)cc1,?,-16%,16µM*,2%,20µM*,29%,-12%[24.4 µM],APE1 dye cs=?;APE1 FP=15%
O=[N+]([O-])c1cccc(Cl)c1,.,.,-14%,16%,-1%,.,.,
CC(C)Nc1oc(-c2ccccc2)nc1-c1cccc2ccccc12,.,2%,-2%,8%,-4%,.,.,
